IL-2 act: IL-2 activation; 0.065% of 360,000 active; IL-2 activation reporter assay, cell-based qHTS; stimulated with anti-CD3/CD4/CD28 beads; in transgenic mouse T cells; AID 652025; activation, % (series mostly up to about 46 µM); in the data active means activation above about 50%; inconclusive means mostly about 30% to 49%
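Using fluorescent plate cytometry, EGFP and DsRed are detected in transgenic mouse T cells stimulated 18 h at 37 degrees C with antibody-coated beads after 60 min compound pretreatment.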
PTHR1 ag: agonists of human PTHR1 parathyroid hormone receptor; Potency, µM (top dose mostly 115 µM), actives largely listed as activators; Q03431; HEK293 GP2 PTHR1 cells, GloSensor cAMP luminescence, 1 h; AID 743266; 0.075% of 410,000 active; further: nearly all actives have a fitted effect of over 55% in size
Target sequence (Q03431 whole entry, looked up): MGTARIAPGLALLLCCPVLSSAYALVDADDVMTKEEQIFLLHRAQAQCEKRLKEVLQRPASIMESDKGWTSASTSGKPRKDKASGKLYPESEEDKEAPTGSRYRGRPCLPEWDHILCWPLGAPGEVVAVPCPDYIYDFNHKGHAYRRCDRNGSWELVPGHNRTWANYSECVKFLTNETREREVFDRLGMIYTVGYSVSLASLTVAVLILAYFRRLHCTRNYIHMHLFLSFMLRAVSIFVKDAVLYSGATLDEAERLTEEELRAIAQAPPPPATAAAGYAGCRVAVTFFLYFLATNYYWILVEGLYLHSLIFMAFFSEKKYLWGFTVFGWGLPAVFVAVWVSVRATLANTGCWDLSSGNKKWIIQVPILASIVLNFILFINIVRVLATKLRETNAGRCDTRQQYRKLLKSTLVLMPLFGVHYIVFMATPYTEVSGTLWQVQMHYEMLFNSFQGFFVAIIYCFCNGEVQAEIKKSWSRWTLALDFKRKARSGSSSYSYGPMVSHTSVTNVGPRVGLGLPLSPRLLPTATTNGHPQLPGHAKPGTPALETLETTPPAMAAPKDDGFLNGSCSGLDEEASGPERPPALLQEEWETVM
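HEK-293-derived GP2 cells expressing PTHR1 and a GloSensor cAMP reporter, 3,000/well, plated overnight, given luciferin plus IBMX (each 0.5 mM as added) for 1 h at 37 °C, then compound for 1 h at 37 °C. Luminescence was read after 15 min at room temperature.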
TCR activator: activators of T cell receptors. 330,000 tested, under 10 active. Potency, µM (titrated, usually from 9.22 µM), most hits filed as activators. primary human leukocytes, anti-CD3, IL-2 HTRF, 48 h
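TCR engagement came from a-CD3 beads alone, with compounds added to primary human leukocytes for 48 hr. Secreted IL-2 bridged europium cryptate- and d2-labelled anti-IL-2 antibodies, giving FRET emission at 665nm after 320nm excitation.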
BCR signal inh: chronic active BCR signaling inhibition; ABC-DLBCL IkBa-CBG/CBR reporter, luminescence ratio, 4 h; Potency, µM (highest dose often 46.1 µM), actives largely listed as inhibitors; 0.05% of 340,000 active; AID 493014; active means well fitted inhibition curve with a large enough effect in the signal ratio, with a control signal flat, not every such curve was filed as active; inconclusive means small, poorly fitted or top-dose-only effect, or effect the other way, or a change in a side signal; the % refers to the signal ratio
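Compounds up to 46 uM were incubated four hours with TMD8 cells whose green CBG68 luciferase is fused to IkappaBalpha; red CBR luminescence normalised the signal, and concentration-effect curves were fitted to fusion, red and ratio data.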
Mito fusion yeast: mitochondrial division inhibition or fusion activation. 0.23% of 320,000 active. S. cerevisiae fusion-defective mutant growth rescue, CellTiterGlo 48 h. Potency, µM (titrated, usually from 46.1 µM), actives largely listed as activators; further: nearly all actives have a fitted effect of over 45% in size
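S. cerevisiae fusion-defective temperature-sensitive mutants (e.g. fzo1-1, mgm1-5) grown 48 h at 37C in YPEG (ethanol/glycerol non-fermentable) medium with 23 nl compound per well; growth rescue read as CellTiterGlo luminescence.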
BRCA1 expr act: activators of BRCA1 expression; MCF7-BRCA1-FFLuc reporter, luminescence, 48 h; response scale: scaled: vehicle 0%, 10 µM genistein 100%; Potency, µM (highest dose often 46.1 µM), hits mostly activators; 1.1% of 380,000 active; further: nearly all actives have a fitted effect of over 80% in size
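MCF7-BRCA1-FFLuc cells, 2000/well in phenol-red-free MEM, attached 2 h then treated 48 h at 37 C. Luciferase luminescence read 15 min after reagent; normalized to genistein maximum activation (10microM) and DMSO, concentration-response fitted.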
Each line names hits and unclear results; the compound was inactive in the other large screens. Rows were chosen to be rich in hits. Some 1.3% of all compounds tested hit in one or more screens of this group. Unless noted, the call rests on the fitted dose curve; in most records, active means well fitted curve in the direction sought with a large enough effect; inconclusive means small, poorly fitted or top-dose-only effect, or another doubt; inactive means no such curve, though single readings can be large; an effect the other way counts as inactive or inconclusive.

CCN(CC)C(=O)CCCSc1nnc(Nc2ccccc2F)s1	BCR signal inh inconclusive, BRCA1 expr act 4.5µM
CC1(c2ccc3ccccc3c2)NC(=O)N(CC(=O)NCC(C)(C)N2CCOCC2)C1=O (stereo not drawn)	none
Cc1ccc(NC(=O)C2Cc3ccccc3C(=O)O2)cc1 (stereo not drawn)	BRCA1 expr act 4µM
Cc1ccc(OCc2ccc(C(=O)NCC3CCCO3)cc2)cc1 (stereo not drawn)	none
Cc1cc(C(=O)O/N=C(\N)c2ccc(C(C)(C)C)cc2)no1	BRCA1 expr act 2.5µM
COC(=O)c1ccccc1NC(=O)Cn1c(=O)n(Cc2ccc(C(=O)NCc3ccc4c(c3)OCO4)cc2)c(=O)c2ccccc21	none (no result: IL-2 act, TCR activator, BCR signal inh, Mito fusion yeast)
Cc1ccc(NC(=O)Nc2ccc3c(c2)CCC3)cc1	BCR signal inh inconclusive, BRCA1 expr act 3.98µM
COc1cc2nc(CCNCc3ccccc3)nc(NC3CCN(C)CC3)c2cc1OC	none (no result: IL-2 act, PTHR1 ag, TCR activator, BCR signal inh, Mito fusion yeast)
CC1(C(=O)OCC(=O)c2c[nH]c3ccccc23)CC1(Cl)Cl (stereo not drawn)	BRCA1 expr act 8.91µM
CCOC(=O)C1CCCN(CC(=O)Nc2cccc(C(C)=O)c2)C1 (stereo not drawn)	none
CN(C)c1ccc(NC(=O)c2ccc3nc[nH]c3c2)cc1	BCR signal inh inconclusive, BRCA1 expr act 13µM
NC(=O)NC(=O)COC(=O)CC12CC3CC(CC(C3)C1)C2	none
CC(=Nc1ccc(O)cc1)c1sc2ccccc2c1O	none
Brc1ccc(-c2csc(N3CCOCC3)n2)cc1	BCR signal inh inconclusive, BRCA1 expr act 11µM
Cc1ccc(SCCC(=O)N2CCC(C(N)=O)CC2)cc1	none
Cc1cccc(OCc2nc(-c3cccnc3)no2)c1	BCR signal inh inconclusive
COc1ccc2nc(NC(=O)CCNC(=O)c3ccccc3Cl)sc2c1	BCR signal inh inconclusive
COc1ccc(C)cc1NC(=O)Nc1ccc2c(c1)CCC2	BCR signal inh inconclusive
OC1C(Br)=Cc2ccccc21 (stereo not drawn)	none (no result: IL-2 act, PTHR1 ag, TCR activator, BCR signal inh, Mito fusion yeast)
COc1ccc(Nc2ncnc3ccccc23)cc1	BRCA1 expr act 7.9µM
CS(=O)(=O)c1ccccc1COC(=O)Nc1ccc(Cl)cc1	PTHR1 ag inconclusive, BCR signal inh inconclusive
Fc1ccccc1COc1ccc(C(=S)N2CCCC2)cc1	BRCA1 expr act 11µM
CCOC(=O)c1ccc2ncc(-c3ccccc3)nc2c1	BRCA1 expr act 13µM
COc1cccc(C2Nc3ccccc3C(=O)N2c2ccc(F)cc2)c1O (stereo not drawn)	BRCA1 expr act 7.9µM
COc1cc(C)ccc1OCc1cc(C(=O)N(Cc2c(C)nn(C)c2C)C2CC2)no1	BRCA1 expr act 13µM
Cc1ccc(/C=N/NC(=O)c2cccs2)s1	BCR signal inh inconclusive, BRCA1 expr act 11µM
O=C1c2ccccc2NC(c2ccccn2)N1c1ccc(Cl)cc1 (stereo not drawn)	BRCA1 expr act 11µM
CCCC(=O)N(CCN1CCOCC1)c1nc2cc(C)c(C)cc2s1	BRCA1 expr act 4µM
CC(=O)Oc1ccc2cc(-c3ccccc3)c(=O)oc2c1	BCR signal inh inconclusive, BRCA1 expr act inconclusive
COc1ccc(NC(=O)CN2CCC(C)CC2)c([N+](=O)[O-])c1	none
Cc1nn(CCOc2ccccc2)c(=O)n1-c1c(F)cccc1F	BCR signal inh inconclusive, BRCA1 expr act 5.6µM
Nc1nc(SCc2ccccc2)c2ncn(C3CCCO3)c2n1 (stereo not drawn)	BRCA1 expr act 8.9µM (no result: BCR signal inh, Mito fusion yeast)
Cc1c(C(=O)OCC(=O)Nc2ccc3c(c2)OCO3)cccc1[N+](=O)[O-]	none
COc1ccc(NC(=O)Nc2ccccc2OC)cc1	BCR signal inh inconclusive, BRCA1 expr act 14µM
COc1cc(Cl)ccc1OCc1cc(C(=O)N(C)C2CCOC2)no1 (stereo not drawn)	BRCA1 expr act 13µM
CN(N=O)c1ccc(/C=C/c2ccnc3ccccc23)cc1	none (no result: IL-2 act, PTHR1 ag, TCR activator, BCR signal inh, Mito fusion yeast)

Source: PubChem (National Center for Advancing Translational Sciences (NCATS))
